For 51 molecules, Potency results are on record in PubChem BioAssay AID902 (National Center for Advancing Translational Sciences (NCATS), 2007).

The structures appear in SMILES notation. Hit rate of the full screen: of about 130,000 compounds, about 1,900 (1.5%) were called active. Roughly 5% stayed inconclusive and do not appear here. Calls come from the whole dose curve; as a rule, active = well fitted cell-killing curve with a large enough effect; inconclusive = small, poorly fitted or top-dose-only effect; inactive = no such curve, though single readings can be large or run the other way. Shown is part of a subset that was picked to be rich in actives. Where a call stands in place of a potency, no number is given.
Potency is the fitted concentration of half-maximal effect.

A short description of this experiment: qHTS Screen for Compounds that Selectively Target Cancer Cells with p53 Mutations: Cytotoxicity of p53ts Cells at the Nonpermissive Temperature. Note: nearly all actives have a fitted effect of over 55% in size. The conditions noted are these: H1299-p53A138V viability at 39C, ATP luminescence, 24 h; series mostly up to 46.1 µM. An excerpt: NIH Chemical Genomics Center [NCGC] NIH Molecular Libraries Screening Centers Network [MLSCN] MLSCN Grant: 1 X01 MH079844-01 Assay Submitter (PI): Dr. SUN, YI, University of Michigan NCGC Assay Overview: Synthetic Lethal Screen for Compounds to Kill Cancer Cells with p53 Mutation. Tumor suppressor gene p53 serves as a major cellular barrier against tumorigenesis. […] The goal of this screening is to identify small molecule probes that selectively kill cancer cells with mutations in p53. This screening was carried out using two lines of H1299 lung cancer cells. The H1299-p53 A138V line express a temperature sensitive p53 mutant (p53ts) in which the mutant p53 protein (A138V) is in the mutant confirmation when grown at 39C (the nonpermissive temperature) and in the wild type conformation when grown at 32C (the permissive temperature). A H1299-neo line (p53 null) grown at both 39C and 32C were used as counter-screens to filter out false positive associated with temperature shifting. The small molecular compounds that selectively target mutant p53-containing cancer cells were selected as candidate probes for further study. A cytotoxicity assay based on the measurement of ATP contents in cells was used in this screen. Concentration-responses of all the compounds in the library collection were determined in qHTS using the cell lines and temperature conditions as above.
NCGC Assay Protocol Summary: Both the H1299-p53A138V and H1299-neo cell lines were provided by Dr.Yi Sun, a PI at the University Michigan. The cells were maintained and cultured at 37C. The resuspended frozen cells were used to plate the cells in the 1536-well assay plates at a density of 600 cells per well in 5 ul medium. The assay plates with the cells were incubated at 37C for 16 to 30 hours before the experiments. The library compounds in DMSO solution were added to the cells in assay plates and incubated 24 hours at 39C (for mutant p53 conformation) or 32C (for normal p53 conformation as control). An ATP_lite assay kit (PerkinElmer) was used to determine the cell viability. Tomaxifen (100uM) was used as the positive control for cell killing. Data were normalized to the controls for basal activity (DMSO only) and 100% killing (100uM tamoxifen). AC50 values were determined from concentration-response data modeled with the standard Hill equation. P53 assay protocol: 1. Reagent; 5 uL H1299-p53A138V or H1299-neo cell cells/well 2. Time; overnight; 37C incubation 3. Compounds; 23 nL; 5.9 nM to 46 uM 4. Controls; 23 nL; Tamoxifen 100 uM 5. Time; 24 hr; 39C incubation 6. Reagent; 3 uL; ATP_Lite reagent 7. Time; 20 min; Room Temperature 8. Detection; Luminescence; Viewlux plate reader Keywords: p53, synthetic lethal, cancer, cell viability, cytotoxicity, H1299 cell line, luminescence, MLSMR, MLSCN, NIH Roadmap, qHTS, NCGC
(qHTS replaces the single test concentration by a dilution series.)
As to `CC(=O)Nc1ccc(S(=O)(=O)N2CCN(C(=O)c3ccccc3F)CC2)cc1`, the Potency result is “inactive”. Next, `Cn1c(-c2ccco2)nc2cc3ccccc3cc21`: 1.26 µM (active); `COc1ccc(Nc2cc(C(=O)NCCCN(C)c3ccccc3)c3ccccc3n2)c(OC)c1`: “inactive”. On to `c1c2c(cc3sc(N4CCCCC4)nc13)OCCO2`, for which the Potency was 2 µM (active). Next, `CC(=O)N1CCc2cc(Br)cc(S(=O)(=O)CCC(=O)NCCc3ccc(Cl)cc3)c21`: “inactive”; `COc1ccccc1C(=O)Nc1c(C(=O)N(C)Cc2ccccc2)sc2nc(C)c(Cl)c(C)c12`: “inactive”; `COc1ccc(CNC(=O)c2cc3c(-c4ccccc4F)nn(C)c3s2)c(OC)c1`: “inactive”. Next, `Cc1ccccc1NC(=O)CNc1ccccc1N1CCCCC1`: “inactive”; `Cc1cccc(N2CCN(c3ccc(C(=O)O)cc3NC(=O)c3ccccc3F)CC2C)c1` (stereo unspecified): “inactive”. As for `COc1ccc(-c2nc(-c3ccccc3)no2)c(OC)c1`, the figure is 6.31 µM (active).

Consider `CCOC(=O)c1ccccc1NS(=O)(=O)c1ccc(OC)cc1`, for which the Potency entry was “inactive”. Next, `COc1ccc(C(CCN(Cc2ccc(OC)c(OC)c2)C(=O)CCl)c2ccccc2)cc1` (stereo unspecified): 3.98 µM (active); `CCC(C(=O)Nc1cccc(-c2nc3cccnc3s2)c1C)c1ccccc1` (stereo unspecified): “inactive”; `Cc1cc(F)ccc1NS(=O)(=O)c1ccc(-n2cccn2)cc1`: “inactive”.

Regarding `O=C(NCC(c1ccc2c(c1)OCO2)N1CCN(c2ccccc2)CC1)C(=O)Nc1ccccc1F` (stereo unspecified), the Potency entry was “inactive”.

In the case of `c1ccc(Nc2n[nH]nc2-c2ccccc2)cc1`, the Potency result was “inactive”. Next, `Cc1nc(-c2ccc(NC(=O)c3cccs3)cc2)cs1`: 2.51 µM (active). `O=S(=O)(c1ccc(C2CCCCC2)cc1)N1CCN(c2ccc(Cl)c(Cl)c2)CC1`: the Potency entry is “inactive”.

In the case of `COc1cc(CNCCSc2nnnn2C)ccc1OCc1c(F)cccc1Cl`, the Potency entry is “inactive”. Next, `Cc1c(C(=O)NCc2ccccc2Br)oc2ccc3c(c12)C(=O)CC(C)(C)O3`: 15.8 µM (active). As for `Cn1c(=O)n(Cc2c(F)cccc2Cl)c(=O)c2c1nc1n2CCN1c1ccc(F)cc1`, the entry is “inactive”; as for `CCCCN(CC)CCCNC(=O)Cn1ncc2c([nH]c3ccc(C)cc32)c1=O`, “inactive”; as for `CCOc1ccc(C(=O)/C=C/c2cn(CC(O)CN3CCCCCC3)c3ccccc23)cc1` (stereo unspecified), 10 µM (active). For `O=C(CC(c1cccs1)N1Cc2ccccc2C1=O)Nc1ccc(F)c(F)c1` (stereo unspecified), the Potency result was “inactive”. As for `CNC(=O)CN1C(=O)c2cccnc2Sc2ccccc21`, the entry is “inactive”; as for `CC1=C(c2ccc(Cl)cc2)S(=O)(=O)N=C1N1CCN(c2cc(C)ccc2C)CC1`, “inactive”. On to `Clc1ccccc1CSc1nncn2c1cc1occc12`, for which the Potency result is “inactive”.

In the case of `COc1ccc(N2CCN(C3=NS(=O)(=O)C(c4cccc(Br)c4)=C3C)CC2)cc1`, the Potency entry was “inactive”. Next, `COC(=O)c1ccc(-c2nc3cc(NC(C)=O)ccc3o2)cc1`: “inactive”; `CCCCC(C(=O)OCC(=O)c1ccc(OC)cc1)N1C(=O)c2ccccc2C1=O` (stereo unspecified): “inactive”; `COc1ccc(C(=O)Nc2onc3c2CCCC3)cc1`: 10 µM (active).

On to `COC(=O)c1sc(NC(=O)c2ccc(OC)cc2OC)nc1C`, for which the Potency was 0.316 µM (active). With `CCOC(=O)c1c(S(=O)(=O)N2CCCC(C(=O)NCc3cccc(C)c3)C2)c(C)n(C)c1C` (stereo unspecified), the Potency entry was “inactive”. With `c1ccc2[nH]c(NCCN3CCOCC3)nc2c1`, the Potency entry was “inactive”. Next, `CCOc1ccc(CNC(=O)C2CCCN(S(=O)(=O)N(CC)c3ccc(OCC)cc3)C2)cc1` (stereo unspecified): “inactive”; `CC(NC(=O)c1cc(Sc2ccc(F)cc2F)nc2ccccc12)c1ccccc1` (stereo unspecified): “inactive”; `COc1ccc(NC(=O)c2c(C)oc3c2CCCC3)cc1`: “inactive”. As for `O=C(c1cccc(Br)c1)N1CCN(Cc2cc(=O)n3nc(-c4ccccc4)sc3n2)CC1`, the entry is “inactive”; as for `CC(C)(C)NC(=O)CSc1nc(-c2ccc(F)cc2)cc(C(F)(F)F)n1`, “inactive”.

Take `Cc1ccccc1-c1nc(CS(=O)(=O)CC(=O)NC(C)c2ccccc2)c(C)o1` (stereo unspecified): the Potency result is “inactive”. Next, `O=C(CSc1nccn1Cc1ccc(F)cc1)NCc1ccccc1`: “inactive”; `CNC(=O)CN1C(=O)c2ccccc2S1(=O)=O`: “inactive”; `COc1ccc(CCNC(=O)c2cc3cccc4c3n2CC(C)S4)c(OC)c1OC` (stereo unspecified): “inactive”. Next, `O=C(Cc1ccccc1)Nc1sc2c(c1C(=O)Nc1ccc(Br)cc1)CCC2`: “inactive”; `Cc1ccccc1-n1c(C)cc(/C=C2\NC(=O)NC2=O)c1C`: 8.91 µM (active); `CCOC(=O)c1c(S(=O)(=O)N2CCC(C(=O)NCc3ccccc3OC)CC2)c(C)n(C)c1C`: “inactive”. Next, `Cc1cccc(N2CCN(S(=O)(=O)c3ccc4[nH]c5c(c4c3)CCCCC5)CC2)c1C`: “inactive”. Turning to `O=C(NCCCN1CCN(C2CCCCC2)CC1)Nc1ccccc1C(F)(F)F`, the Potency entry was “inactive”. As for `COc1ccc(-c2cc3ccc(OCc4nn[nH]n4)cc3oc2=O)cc1`, the figure is 12.6 µM (active).

Turning to `CCC(C)NC(=O)Cn1c(=O)n(-c2ccc(Cl)cc2)c(=O)c2c3c(sc21)CCCC3` (stereo unspecified), the Potency result is “inactive”. Consider `CC1Cc2cc(S(=O)(=O)CCC(=O)Nc3ccc(F)c(Cl)c3)ccc2N1C(=O)C1CC1` (stereo unspecified), for which the Potency result was “inactive”.
